# In PubChem BioAssay (EPA / NIEHS):
# Several values for one entry are separate records, joined by “and”; a condition that tells them apart may be missing. Equal values may be shown once. Results filed as inconclusive are left out. Where a structure was tested more than once in an assay, its records may differ in their call. Activity calls are given as the source filed them. Rule for the calls: active = hit-call score of the fitted dose curve at least 0.9, where 1 is the maximum; inconclusive = response in the unintended direction; inactive = score below 0.9.
# Target: Cellular tumor antigen p53 (Homo sapiens) (UniProt P04637)
# Sequence (P04637 whole entry, looked up): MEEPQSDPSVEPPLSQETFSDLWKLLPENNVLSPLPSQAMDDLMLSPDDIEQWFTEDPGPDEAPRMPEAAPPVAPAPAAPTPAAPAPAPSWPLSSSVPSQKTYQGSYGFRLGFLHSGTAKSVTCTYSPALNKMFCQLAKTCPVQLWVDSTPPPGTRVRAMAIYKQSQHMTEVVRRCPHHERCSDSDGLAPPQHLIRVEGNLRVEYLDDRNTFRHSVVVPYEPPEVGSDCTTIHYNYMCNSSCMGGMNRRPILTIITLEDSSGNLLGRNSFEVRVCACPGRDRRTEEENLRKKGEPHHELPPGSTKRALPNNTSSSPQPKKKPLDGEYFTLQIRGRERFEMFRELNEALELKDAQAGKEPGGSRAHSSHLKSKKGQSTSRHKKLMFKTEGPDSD
# Assay: TOX21_p53_BLA_p5_ratio: Tox21 HCT-116 p53 Agonism Beta-lactamase Assay, Ratio, Phase 5 (AID 2283599)
# Outline: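 Beta-lactamase reporter ratio (blue 460 nm over green 530 nm, 405 nm excitation) after 2 h CCF4-AM loading, in HCT-116 cells exposed 16 h at 37 C to compounds pinned at 217-fold dilution. Increases relative to DMSO baseline scored.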
SMILES,AC50,outcome
Nc1nc(N)c2nc(CNc3ccc(C(=O)N[C@@H](CCC(=O)O)C(=O)O)cc3)cnc2n1,0.158 µM (active),inactive
O=C(O)Cc1ccccc1Nc1c(Cl)cccc1Cl,86.4 µM (active),inactive
CC1(C)CC(N=C=O)CC(C)(CN=C=O)C1 (stereo not drawn),–,inactive
CC(C)c1ccc(C(=O)N=C(N)N)cc1S(C)(=O)=O,–,inactive
Cc1ccc(C(C)C)c(O)c1,73.2 µM (active),inactive
O=c1[nH]cc(F)c(=O)[nH]1,3.72 µM (active) and 3.09 µM (active) and 4.2 µM (active),–
Cc1oc(-c2ccccc2)nc1CCOc1cccc2c1ccn2CCC(=O)O,–,inactive
Cc1c(C(=O)O)c(O)cc2c1C(=O)c1c(O)c([C@@H]3O[C@H](CO)[C@@H](O)[C@H](O)[C@H]3O)c(O)c(O)c1C2=O,–,inactive
CCOc1ccc2c(c1)C(C)=CC(C)(C)N2,67.7 µM (active),inactive
COc1cc(C=O)ccc1O,–,inactive
CCCCCCOCCO,–,inactive
COc1ccc2c(c1)c(CC(=O)O)c(C)n2C(=O)c1ccc(Cl)cc1,–,inactive
COCCOCCOC,–,inactive
CNC(=O)[C@H]1O[C@@H](n2cnc3c(NCc4cc(Cl)ccc4OCc4cc(C)no4)ncnc32)[C@H](O)[C@@H]1N,–,inactive
COC(=O)c1ccc(O)cc1,–,inactive
CC(=O)OC/C=C(\C)CCC=C(C)C,–,inactive
CN[C@H]1CC[C@@H](c2ccc(Cl)c(Cl)c2)c2ccc(S(N)(=O)=O)cc21,82.5 µM (active),–
Cc1ccc(N(C)C)cc1,–,inactive
c1cc(-c2ccncc2)ccn1,–,inactive
